# Measurements from the supplement of paper PMC13380429.
# Tests used:
# [1] = test system: Vero E6 infected with SARS-CoV-2; test: morphology score (similarity to uninfected cells); higher = more like uninfected cells; details: 24 h
# [2] = test system: Vero E6 infected with SARS-CoV-2; test: SARS-CoV-2 infection rate relative to infected DMSO; higher = more infection, active = 60 or less; details: 24 h
SMILES,morphology score [1],SARS-CoV-2 infection rate [2]
C/C(=C\c1csc(C)n1)[C@@H]1C[C@@H]2O[C@]2(C)CCC[C@H](C)[C@H](O)[C@@H](C)C(=O)C(C)(C)[C@@H](O)CC(=O)N1 [ixabepilone] (10 µM),-0.0812,108% (inactive)
CCN(CC)CCOC(=O)c1cc(Cl)c(N)cc1OC (10 µM),0.128,104% (inactive)
CC(=O)Oc1cc2c(s1)CCN(C(C(=O)C1CC1)c1ccccc1F)C2 (configuration not stated) [prasugrel] (10 µM),0.0783,108% (inactive)
N#Cc1cccc(C(=O)Nc2cc(-c3ccccc3)nn2-c2ccccc2)c1 (10 µM),-0.166,104% (inactive)
Cn1cc(-c2ccc3c(c2)CCN3C(=O)Cc2cccc(C(F)(F)F)c2)c2c(N)ncnc21 (0.833333 µM),0.029,92% (inactive)
CCCN(C/C=C/I)[C@H]1CCc2ccc(O)cc2C1 [7-hydroxy-PIPAT] (10 µM),-0.0984,118% (inactive)
O=C(CCCCCCCn1cc(-c2cccnc2)nn1)Nc1ccccc1-c1ccccc1 (0.833333 µM),-0.143,114% (inactive)
O=C1c2ccccc2S(=O)(=O)N1CCCCN1CCN(c2ncccn2)CC1 [ipsapirone] (10 µM),-0.0209,102% (inactive)
CC(C)OC(=O)C(C)(C)Oc1ccc(C(=O)c2ccc(Cl)cc2)cc1 [fenofibrate] (10 µM),0.0415,101% (inactive)
Cc1cnc(Nc2ccc(N3CCN(C)CC3)cc2)nc1Nc1cccc(S(=O)(=O)NC(C)(C)C)c1 (0.833333 µM),0.106,122% (inactive)
Cc1[nH]nc(C(F)(F)F)c1Cc1sc2c(c1C(=O)N1C[C@](C)(O)CO1)c(=O)n(C)c(=O)n2C(C)C (10 µM),0.0405,101% (inactive)
CSc1ccc2c(c1)N(CCC1CCCCN1C)c1ccccc1S2 (configuration not stated) [thioridazine] (0.833333 µM),0.304,109% (inactive)
CN1CCN(c2ccc3ccccc3n2)CC1 [N-methylquipazine] (10 µM),0.139,100% (inactive)
CC(=O)N(CC(O)CO)c1c(I)c(C(=O)NCC(O)CO)c(I)c(C(=O)NCC(O)CO)c1I (configuration not stated) [iohexol] (10 µM),0.142,104% (inactive)
CN(C)c1ccc2nc3ccc(=[N+](C)C)cc-3sc2c1 [methylene-blue] (0.833333 µM),0.152,104% (inactive)
CCC(=O)O[C@]1(C(=O)CCl)[C@@H](C)C[C@H]2[C@@H]3CCC4=CC(=O)C=C[C@]4(C)[C@@]3(F)[C@@H](O)C[C@@]21C [clobetasol-propionate] (10 µM),0.00072,105% (inactive)

SMILES,morphology score [1],SARS-CoV-2 infection rate [2]
CNC(=O)Oc1ccccc1OC(C)C [propoxur] (10 µM),-0.276,118% (inactive)
Oc1ccc2[nH]cc(C3=CCNCC3)c2n1 (10 µM),0.00585,90% (inactive)
OCC(Br)(Br)Br [tribromoethanol] (10 µM),-0.0304,118% (inactive)
Cc1cn(C[C@H](N)C(=O)O)c(=O)n(Cc2ccsc2C(=O)O)c1=O (10 µM),-0.0699,96.5% (inactive)
CC(=O)OCC(=O)[C@@]12OC3(CCCC3)O[C@@H]1C[C@H]1[C@@H]3CCC4=CC(=O)C=C[C@]4(C)[C@@]3(F)[C@@H](O)C[C@@]12C [amcinonide] (10 µM),0.114,110% (inactive)
COc1cc(-c2cc(-c3cccc(O)c3)cnc2N)cc(OC)c1OC (10 µM),0.51,95% (inactive)
C=CC(=O)Nc1cc(Nc2nccc(-c3c[nH]c4ccccc34)n2)c(OC)cc1N(C)CCN(C)C (0.833333 µM),-0.245,112% (inactive)
CCNC(=O)[C@H]1O[C@@H](n2cnc3c(N)nc(NCCc4ccc(CCC(=O)O)cc4)nc32)[C@H](O)[C@@H]1O (10 µM),-0.0155,115% (inactive)
CNC(=O)O[C@H]1COc2ccc(N3CCN(C4COC4)CC3)cc2[C@@H]1NC(=O)c1ccc(F)cc1 (10 µM),0.123,95.5% (inactive)
OCCN1C[C@H](O)[C@@H](O)[C@H](O)[C@H]1CO [miglitol] (10 µM),0.11,106% (inactive)
NC(=O)C1=CN([C@@H]2O[C@H](COP(=O)(O)OP(=O)(O)OC[C@H]3O[C@@H](n4cnc5c(N)ncnc54)[C@H](OP(=O)(O)O)[C@@H]3O)[C@@H](O)[C@H]2O)C=CC1 (10 µM),-0.0816,106% (inactive)
O=C1NC(=O)/C(=C/c2ccc3c(c2)OC(F)(F)O3)S1 (10 µM),-0.0969,106% (inactive)
Cc1ccc(S(=O)(=O)NC(=O)NN2CCCCCC2)cc1 [tolazamide] (10 µM),0.103,100% (inactive)
CC(C)C[C@H](NC(=O)[C@@H](COC(C)(C)C)NC(=O)[C@H](Cc1ccc(O)cc1)NC(=O)[C@H](CO)NC(=O)[C@H](Cc1c[nH]c2ccccc12)NC(=O)[C@H](Cc1cnc[nH]1)NC(=O)[C@@H]1CCC(=O)N1)C(=O)N[C@@H](CCCNC(=N)N)C(=O)N1CCC[C@H]1C(=O)NNC(N)=O [goserelin-acetate] (10 µM),0.0827,109% (inactive)
C=C1C[C@@]2(O)O[C@@]3(C[C@H]2C(C)C)[C@@H](C)CC[C@@H]13 [curcumol] (10 µM),0.157,106% (inactive)
